An excerpt weighted towards active compounds, which were near 2.5% of everything screened.
PKA-R2B activ = activators of human PKA-R2B complex. P22694+P31323. activation, % at 11.4 µM. actives 0.079% (n = 340,000). AID 504700. PKA-R2B holoenzyme dissociation, Cy5-IP20 fluorescence polarization; R2B truncated from residue 108, S112A mutant; 0% DMSO only, 100% 113 µM cGMP;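 active means activation above a cutoff set at the mean over all compounds plus 3 SD, cut at about 18% in these data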;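 further: higher means more holoenzyme dissociation and a rise in polarization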
TMEM16A inh = blocks the mouse calcium-activated chloride channel TMEM16A; Q8BHY3; HEK293 TMEM16A/YFP iodide influx fluorescence, ionomycin; normalized B-score (activity score, 25-100; higher = stronger inhibition) at 10 µM; actives 1.2% (n = 310,000); AID 588511;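 active means ratio plate-corrected score three or more library SD toward inhibition, starting fluorescence score within five deviations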;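 further: score derived from kinetic fluorescence span divided by baseline fluorescence per well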
Target sequence (Q8BHY3 whole entry, looked up): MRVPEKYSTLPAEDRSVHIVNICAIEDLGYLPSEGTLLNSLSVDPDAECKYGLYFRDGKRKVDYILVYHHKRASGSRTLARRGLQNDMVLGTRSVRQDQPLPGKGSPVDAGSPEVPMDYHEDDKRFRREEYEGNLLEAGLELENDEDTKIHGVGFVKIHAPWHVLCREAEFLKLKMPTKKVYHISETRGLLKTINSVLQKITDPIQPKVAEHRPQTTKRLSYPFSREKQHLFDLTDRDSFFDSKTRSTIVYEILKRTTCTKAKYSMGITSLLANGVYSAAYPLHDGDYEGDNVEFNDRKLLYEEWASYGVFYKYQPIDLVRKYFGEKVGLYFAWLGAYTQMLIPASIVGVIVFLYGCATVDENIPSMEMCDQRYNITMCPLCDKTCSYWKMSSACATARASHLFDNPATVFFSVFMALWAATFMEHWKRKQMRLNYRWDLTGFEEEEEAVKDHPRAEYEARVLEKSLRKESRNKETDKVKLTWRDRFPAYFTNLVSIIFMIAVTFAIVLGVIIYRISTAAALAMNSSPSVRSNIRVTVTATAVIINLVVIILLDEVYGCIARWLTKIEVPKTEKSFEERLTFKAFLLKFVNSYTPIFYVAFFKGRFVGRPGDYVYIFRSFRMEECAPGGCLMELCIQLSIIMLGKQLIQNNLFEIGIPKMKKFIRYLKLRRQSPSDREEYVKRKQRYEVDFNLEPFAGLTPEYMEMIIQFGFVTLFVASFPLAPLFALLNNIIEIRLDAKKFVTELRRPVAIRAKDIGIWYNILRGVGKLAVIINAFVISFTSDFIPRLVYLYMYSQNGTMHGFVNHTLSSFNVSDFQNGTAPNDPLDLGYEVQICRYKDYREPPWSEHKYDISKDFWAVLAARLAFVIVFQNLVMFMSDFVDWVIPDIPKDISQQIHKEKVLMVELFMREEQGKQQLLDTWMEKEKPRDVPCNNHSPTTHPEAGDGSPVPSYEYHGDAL
CHT block = inhibitors of human choline transporter CHT; CHT-expressing cells, membrane potential dye, choline response; active compounds read low; B-score at 10 µM; actives 0.86% (n = 310,000); AID 488975;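 active means B-score over 3 SD under the library average, and starting fluorescence ratio not unusually high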;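 further: choline stimulus applied at its EC90 after an EC20 pre-addition; B-score computed on integrated fluorescence ratio after choline addition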
TMEM16A act = activates or potentiates the mouse TMEM16A chloride channel | actives 0.3% (n = 340,000) | Q8BHY3 | HEK293 TMEM16A/YFP-H148Q/I152L, iodide quench fluorescence; active compounds read low | B-score at 10 µM;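 active means fluorescence-ratio B-score plate-corrected deviation score at least 3 library SD below zero, with starting fluorescence score within 5 deviations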;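 further: channel opened by trigger with iodide after compound preincubation; score built on the fluorescence ratio of max minus min over baseline; more negative score means more quench and so TMEM16A activation or potentiation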
CHT PAM = allosteric activators of human choline transporter CHT; Q9GZV3; CHT-expressing cells, membrane potential dye, choline EC20; active compounds read high; LV-AA mutant CHT in HEK293 cells; B-score at 10 µM; actives 0.49% (n = 310,000); AID 488977;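 active means initial fluorescence not abnormally high and integrated response B-score, plate-corrected, over 3 SD above library mean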
PKA-R1A act = activates the PKA-R1A holoenzyme complex; P00514+P68181; PKA-R1A dissociation, Cy5-IP20 fluorescence polarization; scaled: DMSO 0%, 113 µM cGMP 100%; activation, % at 11.4 µM; actives 0.083% (n = 340,000); AID 504707;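 active means percent activation above the mean of all tested compounds plus 3 SD, cut at about 19% in these data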;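 further: higher means more PKAc released from R1A so a rise in polarization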
CHT activ conf = human CHT activation, confirmatory screen; shares compounds with CHT PAM; CHT-expressing cells, membrane potential dye fluorescence (FDSS); % of choline EC20–EC90 response window; HEK293 expressing CHT LV-AA mutant; choline added at its EC20; activation, % at 10 µM; actives 91% (n = 2,500); AID 504833;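 active means primary screen active, with duplicate mean activation above negative control mean plus 3 SD, cut at about 11% in these data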
HEK293 MP dye = CHT activator counter-screen hit in parental HEK293 cells; actives 62% (n = 2,500); shares compounds with CHT PAM; ratio readout change at 10 µM, hits read low; membrane potential dye fluorescence (FDSS); measured after EC20 choline addition;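 active means duplicate-averaged ratio beyond 3 SD from buffer wells, up or down, though filed actives are nearly all decreases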
Hits are given with their value; . = inactive; / = no result given.

SMILES	PKA-R2B activ	TMEM16A inh	CHT block	TMEM16A act	CHT PAM	PKA-R1A act	CHT activ conf	HEK293 MP dye
NS(=O)(=O)c1ccc(CNC(=O)CNC(=O)c2ccc(F)cc2)cc1	.	.	.	.	.	.	/	/
COc1cc(NS(C)(=O)=O)ccc1Nc1c2ccccc2nc2ccccc12	.	.	.	.	8.29	.	13.3	-54
COc1ccc(-c2noc(CNC(=O)CCN3C(=O)[C@H]4CC=CC[C@H]4C3=O)n2)cc1	.	.	.	.	.	.	/	/
CCOC(=O)C1(Cc2cccc(Cl)c2)CCCN(C(=O)c2c(CC)noc2C)C1 (configuration not stated)	.	.	.	.	.	.	/	/
Nc1c2c(nc3ccn(-c4ccccc4)c(=O)c13)CCCCC2	.	.	.	.	.	.	49	-50
O=C(COc1ccc([N+](=O)[O-])cc1)Nc1ccncc1	.	.	.	.	.	.	45	-48
Cc1ccc(S(=O)(=O)N/N=C/c2cccc([N+](=O)[O-])c2)cc1	.	.	.	.	.	.	/	/
CCN1C(=O)c2cccc3c(S(=O)(=O)NCCCN4CCOCC4)ccc1c23	.	.	.	.	7	.	59	-54
CC(C)c1ccc(N(C(=O)CNC(=O)c2ccco2)C(C(=O)NC2CCCC2)c2ccncc2)cc1 (configuration not stated)	.	.	.	.	.	.	/	/
CC(C)CSc1nsc(N)n1	.	.	.	.	.	.	26.6	.
COc1cc(/C=N/NC(=O)c2nnn(-c3nonc3N)c2C(C)C)ccc1OCc1ccc(F)cc1	.	.	.	.	.	.	/	/
Cc1ccc(S(=O)c2ccc([N+](=O)[O-])c3nonc23)cc1 (configuration not stated)	.	/	/	/	/	.	/	/
Cc1cc(C(=O)NNC(=O)Cc2ccc(Cl)cc2)c(C)o1	.	.	.	.	.	.	/	/
O=C1CN(C(=O)c2c(F)cccc2F)C(c2ccccc2)c2cc(Br)ccc2N1 (configuration not stated)	.	.	.	.	.	.	14	.
Cc1nc(NC(C)c2ccccc2)c2c3c(sc2n1)CCC3 (configuration not stated)	.	.	.	.	.	.	18	.
COc1ccc([N+](=O)[O-])cc1C(=O)NC1CCN(Cc2ccccc2)CC1	/	.	.	.	6.87	/	45.6	-42.6
CSc1ncc2[nH]c(C(O)c3ccccc3)nc2n1 (configuration not stated)	.	/	/	.	/	.	/	/
COCCNC(=O)COCc1cc(-c2ccc3c(c2)OCO3)on1	.	.	.	.	.	.	/	/
Cc1ncc([N+](=O)[O-])n1CC(=O)NC1CCCCCC1	.	.	.	.	.	.	/	/
Clc1cc(Br)ccc1OCCOCCN1CCCC1	.	.	.	.	.	.	/	/
O=C(NCCCCc1ccccc1)c1cc([N+](=O)[O-])cc([N+](=O)[O-])c1	.	.	.	.	.	.	49	-24
COCCCNC(=O)C1CC(=O)N(Cc2ccc(OC)cc2)C1 (configuration not stated)	.	.	.	.	.	.	/	/
Cc1cc(C)n2nc(C(=O)Nc3nnc(C4CC4)s3)nc2n1	.	.	.	.	.	.	/	/
COc1ccc(C(CNC(=O)c2cc3ccccc3o2)N2CCCCC2)cc1 (configuration not stated)	.	.	.	.	.	.	/	/
Cc1cc(N2CCC(N(C)C3CCCC3)CC2)nc2cc(O)ccc12	.	.	.	.	12.4	.	31.3	-73.3
SMILES	PKA-R2B activ	TMEM16A inh	CHT block	TMEM16A act	CHT PAM	PKA-R1A act	CHT activ conf	HEK293 MP dye
Brc1c(-c2ccc3c(c2)OCO3)nc2ncccn12	.	.	.	.	6.3	.	45	-46
COc1ccccc1NS(=O)(=O)c1cc([N+](=O)[O-])ccc1N/N=C/c1sc(N2CCOCC2)nc1-c1ccccc1	.	.	.	.	.	.	23.3	.
COc1cc(OC)cc(C2=NCCN2)c1	.	.	.	.	.	.	35	-43
Cc1ccc(C(=O)O)cc1NC(=S)NC(=O)Cc1ccccc1	.	.	.	.	.	.	/	/
COc1ccc(Oc2c(-c3ccc(O)cc3O)n[nH]c2C)cc1	.	.	.	.	.	.	/	/
COC(=O)c1cc(C(=O)N2CCN(c3ccccc3OC)CC2)cc([N+](=O)[O-])c1	.	.	.	.	6.77	.	13.0	.
CC(C)CN1C(=O)N(c2ccc(Cl)cc2)C(C)(O)CC1(C)C (configuration not stated)	.	.	.	/	.	.	/	/
O=C(CSc1ncn[nH]1)c1ccc(OC(F)F)cc1	.	.	.	.	7.2	.	.	.
c1cncc(-c2nc(N3CCOCC3)c3ccccc3n2)c1	.	.	.	.	8.1	.	53	-49
CCN1CCN(c2cc(N3CCN(C(=O)c4ccco4)CC3)c3c4c(onc24)-c2ccccc2C3=O)CC1	.	.	.	.	.	.	25.0	-52.1
COC(=O)C1=C(C)N(Cc2ccccc2)C(=NCc2ccc(OC)cc2)N[C@H]1c1cccc(F)c1	.	.	.	.	.	.	20	.
CCOC(=O)c1ccc(NC(=O)Nc2ccon2)cc1	.	.	.	.	.	.	29.7	.
COc1cccc2c(=O)c3c(cnn3C)n(C)c12	.	.	.	.	10	.	51	-55
Cc1nn(-c2ccccc2)c(C)c1/C=N/n1c(-c2ccc(Cl)cc2)n[nH]c1=S	.	.	.	.	.	.	.	.
O=C(NCCCCc1ccccc1)c1cccc([N+](=O)[O-])c1	.	.	.	.	.	.	/	/
CCn1cc(-c2n[nH]c(=S)n2-c2ccc(C)cc2Br)c(=O)c2ccc(C)nc21	.	.	.	.	.	.	/	/
CN1CC[n+]2cnc3ccccc3c21	.	.	.	.	12	.	79	-72
CCN1C(=NCC2CC2)N[C@@H](c2cccc(C(F)(F)F)c2)C(C(=O)OC)=C1C	.	.	.	.	11	.	25	.
